# Source: PubChem BioAssay (EPA / NIEHS)
# Inconclusive results are not listed. The source made the active and inactive calls. How the source made its calls, unless noted: active means hit-call score of the fitted dose curve at least 0.9, where 1 is the maximum; inactive means score below 0.9.
# Key:
# [1] = CCTE_Deisenroth_H295R-HTRF_384WELL_ESTRADIOL: CCTE's H295R-HTRF Assay Evaluation of Estradiol Concentration, Deisenroth Lab (AID 2284361); settings: actives raise or lower the signal
# Outline: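 Estradiol secreted into medium by H295R adrenocortical cells, quantified by HTRF after 48 h dosing over a nine-point 0.001 - 100 uM final range; gain or loss versus DMSO. Parallel ATP-luminescence viability readout; n=5 experiments.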
# [2] = CCTE_Deisenroth_H295R-HTRF_384WELL_TESTOSTERONE: CCTE's H295R-HTRF Assay Evaluation of Testosterone Concentration, Deisenroth Lab (AID 2284373); settings: actives raise or lower the signal
# Outline: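 Testosterone secreted into medium was quantified by direct HTRF immunoassay after a 48 h treatment of H295R adrenocortical cells (nine concentrations, 0.001–100 uM final). Gain or loss fitted relative to DMSO; CellTiter-Glo viability read on same plates.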
# [3] = CCTE_Deisenroth_H295R-HTRF_384WELL_CTOX: Cytotoxicity Assessment in CCTE's H295R-HTRF Assay, Deisenroth Lab (AID 2284380; active means hit-call score of the fitted dose curve at least 0.9, where 1 is the maximum)
# Outline: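 Luminescent ATP viability readout (CellTiter-Glo 2.0), multiplexed on plates used for hormone sampling, after 48 h chemical exposure. Human H295R cells; final concentrations 0.001–100 uM in nine steps, technical triplicates, five experiments; DMSO baseline.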
# [4] = system: TTR (gene 7276); experiment: CCTE_GLTED_hTTR_0.125uM: CCTE's human Transthyretin (hTTR) Inhibition Assay, with 0.125uM TTR, Great Lakes Toxicology and Ecology Division (GLTED) Lab (AID 2284431);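 further: hits lower the fluorescence signal relative to DMSO baseline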
# Outline: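 TTR at 0.125uM incubated 2 h with test chemical; displacement of bound ANSA read by fluorescence (ex 380, em 475). Activity is signal loss versus DMSO baseline.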
# [5] = system: SRY-box transcription factor 2 (SOX2) Protein Expression, Deisenroth Lab, SOX2 (gene 6657); experiment: CCTE_Deisenroth_DEVTOX-GLR_legacy_Sox2: (Legacy) CCTE's DevTox GLR-Endo Assay Evaluation of SRY-box transcription factor 2 (SOX2) Protein Expression, Deisenroth Lab (AID 2284346)
# Outline: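 Read-out: fraction of Sox2+ cells by high-content fluorescence imaging of fixed RUES2-GLR cells after 48 h differentiation with two 24 h-spaced exposures. Positivity cutoff 5x BMAD above endoderm control median; 0.2% DMSO median subtracted.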
# [6] = system: SRY-box transcription factor 17 (SOX17) Protein Expression, Deisenroth Lab, SOX17 (gene 64321); experiment: CCTE_Deisenroth_DEVTOX-GLR_Endo_SOX17: CCTE's DevTox GLR-Endo Assay Evaluation of SRY-box transcription factor 17 (SOX17) Protein Expression, Deisenroth Lab (AID 2284413)
# Outline: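 Human RUES2-GLR cells carrying an inducible fluorescent reporter are differentiated in defined media for 48 h and dosed twice, 24 h apart. After fixation and nuclear staining, imaging yields SOX17+ cell percentage relative to 0.2% DMSO-treated differentiated cells.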
# [7] = system: Brachyury (BRA) Protein Expression, TBXT (gene 6862); experiment: CCTE_Deisenroth_DEVTOX-GLR_Endo_BRA: CCTE's DevTox GLR-Endo Assay Evaluation of Brachyury (BRA) Protein Expression, Deisenroth Lab (AID 2284417)
# Outline: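 RUES2-GLR pluripotent cells differentiated 48 h with two chemical exposures 24 h apart, 10-point range 1 nM - 200 uM. Percentage of BRA+ cells per total count by high-content imaging, minus 0.2% DMSO control.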
# [8] = CCTE_Deisenroth_DEVTOX-GLR_Endo_CellCount: Viability Assessment in CCTE's DevTox GLR-Endo Assay, Deisenroth Lab (AID 2284420)
# Outline: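 Percent change in nuclear-stain cell counts versus 0.2% DMSO, from high-content imaging over 5 fields per well. Over a 48 h endoderm differentiation, RUES2-GLR cells received two doses 24 h apart across a 1 nM–200 uM series, with n=4.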
# [9] = system: SRY-box transcription factor 2 (SOX2) Protein Expression, Deisenroth Lab, SOX2 (gene 6657); experiment: CCTE_Deisenroth_DEVTOX-GLR_Pluri_SOX2: CCTE's DevTox GLR-Pluri Assay Evaluation of SRY-box transcription factor 2 (SOX2) Protein Expression, Deisenroth Lab (AID 2284428)
# Outline: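 Percent SOX2+ cells (SOX2+ count per total cells, fluorescent imaging) in RUES2-GLR human pluripotent line, expressed relative to 0.2% DMSO. Compounds dosed twice at 24 h intervals during 48 h, 1 nM - 200 uM, 10 concentrations.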
# [10] = system: Brachyury (BRA) Protein Expression, Deisenroth Lab, TBXT (gene 6862); experiment: CCTE_Deisenroth_DEVTOX-GLR_Pluri_BRA: CCTE's DevTox GLR-Pluri Assay Evaluation of Brachyury (BRA) Protein Expression, Deisenroth Lab (AID 2284429; active means hit-call score of the fitted dose curve at least 0.9, where 1 is the maximum)
# Outline: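 RUES2-GLR reporter line; 48 h mesoderm differentiation; two exposures, 24 h apart; 1 nM - 200 uM, 10 points; nuclear stain, high-content imaging, 5 fields/well; endpoint = %BRA+ cells of total count minus 0.2% DMSO; n=4.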
# [11] = CCTE_Deisenroth_DEVTOX-GLR_Pluri_CellCount: Viability Assessment in CCTE's DevTox GLR-Pluri Assay Evaluation of Total Cell Counts, Deisenroth Lab (AID 2284430)
# Outline: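 Cytotoxicity readout: fluorescent nuclei counts by high-content imaging, expressed as percent change relative to 0.2% DMSO. Human RUES2-GLR pluripotent line differentiated 48 h, dosed twice at 24-h intervals across 1 nM - 200 uM (10 points).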
smiles,measurement,setting,value
CCCCC(CC)COC(=O)c1ccccc1C(=O)OCC(CC)CCCC (configuration not stated),outcome,[1],inactive
same,outcome,[2],inactive
same,outcome,[3],inactive
OC(c1ccc(Cl)cc1)(c1cncnc1)c1ccccc1Cl (configuration not stated),outcome,[1],inactive
same,outcome,[2],inactive
same,outcome,[3],inactive
CCON=C(CC)C1=C(O)CC(c2c(C)cc(C)cc2C)CC1=O (configuration not stated),AC50,[4],9.92 µM (active)
COC(=O)c1ccccc1C(=O)OC,outcome,[5],inactive
same,outcome,[6],inactive
same,outcome,[7],inactive
same,outcome,[8],inactive
same,outcome,[9],inactive
same,outcome,[10],inactive
same,outcome,[11],inactive
CCNc1nc(Cl)nc(NC(C)C)n1,AC50,[1],9.8 µM (active)
same,outcome,[2],inactive
same,outcome,[3],inactive
Cc1cc(Cl)ccc1OCC(=O)O,AC50,[4],22.1 µM (active)
C=CC1(C)OC(=O)N(c2cc(Cl)cc(Cl)c2)C1=O (configuration not stated),AC50,[4],1.68 µM (active)
COc1nc(NC(C)C)nc(NC(C)C)n1,AC50,[1],34.6 µM (active)
same,outcome,[2],inactive
same,outcome,[3],inactive
COP(=S)(OC)Oc1nc(Cl)c(Cl)cc1Cl,AC50,[4],0.274 µM (active)
COC(=O)C(C)Oc1ccc(Oc2ccc(Cl)cc2Cl)cc1 (configuration not stated),AC50,[4],1.12 µM (active)
Cc1ccc(-c2c(Cl)nc(C#N)n2S(=O)(=O)N(C)C)cc1,AC50,[4],0.0946 µM (active)
CCCCNC(=O)n1c(NC(=O)OC)nc2ccccc21,outcome,[1],inactive
same,outcome,[2],inactive
same,AC50,[3],5.92 µM (active)
CCCN(CCC)c1c([N+](=O)[O-])cc(S(N)(=O)=O)cc1[N+](=O)[O-],AC50,[4],9.88 µM (active)
Fc1ccc(Oc2ccnc3cc(Cl)cc(Cl)c23)cc1,AC50,[4],2.74 µM (active)
O=C(O)COc1nc(Cl)c(Cl)cc1Cl,AC50,[4],6.69 µM (active)
Oc1ccccc1-c1ccccc1,AC50,[4],14.2 µM (active)
